Test [1] concerns the target Retinoic acid receptor RXR-alpha (Homo sapiens) (UniProt P19793). Nature of the test: qHTS assay to identify small molecule agonists of the RXR signaling pathway (AID 1159527; calls by dose curve; note: nearly all actives have a fitted effect of over 35% in size; note: potency is the fitted concentration of half-maximal effect). In a few lines: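 GeneBLAzer RXR-alpha-UAS-bla HEK 293T cells in medium with 2% charcoal-stripped FBS, pre-incubated 5 hr at 37 C, then exposed to compounds 16 hr. Beta-lactamase reporter read by FRET substrate, 2 hr room temperature, 460/530 nm emission.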

Test [2] can be described thus: qHTS assay to identify small molecule agonists of the RXR signaling pathway - cell viability counter screen (AID 1159529). Note: series mostly up to about 77 µM; nearly all actives have a fitted effect of over 50% in size. Summed up: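 RXR-alpha-UAS-bla HEK 293T cells in medium with 2% charcoal-stripped FBS were preincubated 5 hr, then exposed to compounds for 16 hr at 37 C. Viability was read as CellTiter-Glo luminescence after 30 min at room temperature.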
A short description of test [3]: qHTS assay to identify small molecule antagonists of the retinoid acid receptor (RAR) signaling pathway - cell viability counter screen (AID 1159551). Note: nearly all actives have a fitted effect of over 35% in size. In a few lines: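 Viability of C3RL4 cells is quantified from ATP by luminescence after 6 h treatment at 37 C with compounds and 1 uM retinol.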
In general terms: Quantitative high-throughput screening tests each substance at several concentrations.

Test [4] in a line: qHTS assay to identify small molecule antagonists of the retinoic acid receptor (RAR) signaling pathway (AID 1159552; note: nearly all actives have a fitted effect of over 50% in size). Summed up:
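RARE-luc C3RL4 cells; cpds + 1 uM (final) retinol, 6 hr, 37 C/5% CO2; luciferase reagent, 30 min RT, luminescence readout. Inhibitors of retinol-driven signal scored.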

Test [5] in a line: qHTS assay to identify small molecule agonists of the retinoic acid receptor (RAR) signaling pathway (AID 1159553). In a few lines: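 Compounds dissolved in DMSO were pinned onto C3RL4 cells seeded the previous day, and plates were held 6 hr at 37 C. RARE-driven luciferase output was then read by luminescence.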

Records with an inconclusive call do not appear. Active and inactive are the calls of the source. Unless noted, calls come from the whole dose curve; as a rule, active = well fitted curve in the direction sought with a large enough effect in the repeat runs; inconclusive = weak or mixed curves; inactive = no such curve, though single readings can be large; an effect the other way counts as inactive or inconclusive.

Retinoic acid receptor RXR-alpha (Homo sapiens), sequence (P19793 whole entry, looked up): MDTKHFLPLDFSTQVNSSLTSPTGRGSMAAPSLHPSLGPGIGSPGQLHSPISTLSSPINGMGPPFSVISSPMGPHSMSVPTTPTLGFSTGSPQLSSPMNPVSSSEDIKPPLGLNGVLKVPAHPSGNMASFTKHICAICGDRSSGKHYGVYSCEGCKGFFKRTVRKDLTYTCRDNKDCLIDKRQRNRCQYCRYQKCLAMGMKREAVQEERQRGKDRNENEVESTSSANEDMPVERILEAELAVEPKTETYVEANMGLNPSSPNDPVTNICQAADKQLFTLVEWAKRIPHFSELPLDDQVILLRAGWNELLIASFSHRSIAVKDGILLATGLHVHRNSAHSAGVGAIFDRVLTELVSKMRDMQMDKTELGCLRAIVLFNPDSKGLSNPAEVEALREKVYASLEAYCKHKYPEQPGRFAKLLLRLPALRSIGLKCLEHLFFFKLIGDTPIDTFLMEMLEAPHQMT

Regarding `CC(C)(N)Cc1ccc(Cl)cc1`, the Potency entry in test [1], in test [2], in test [3], in test [4] and in test [5] was “inactive” throughout.
On to `O=C(O)C(Cl)Br` (configuration not stated), for which the Potency result in test [1], in test [2], in test [3], in test [4] and in test [5] was “inactive” throughout.
For the molecule `ClCCCCCCCl`, the Potency result in test [1], in test [2], in test [3], in test [4] and in test [5] was “inactive” throughout.
As to `ClC(Cl)(Cl)Cl`, the Potency entry in test [1], in test [2], in test [3] and in test [4] was “inactive” throughout.
As to `CC(C)(O)C(Cl)(Cl)Cl`, the Potency entry in test [1], in test [2], in test [3], in test [4] and in test [5] was “inactive” in each case.
Consider `c1cncc([C@@H]2CCCCN2)c1`, for which the Potency result in test [1], in test [2] and in test [3] was “inactive” each time.
With `CC(C)(C1CCC(O)CC1)C1CCC(O)CC1` (configuration not stated), the Potency result in test [1], in test [2], in test [3], in test [4] and in test [5] was “inactive” each time.
With `CCC(CC)(CNC(=O)CCCO)c1cccc(OC)c1`, the Potency result in test [1], in test [2], in test [3], in test [4] and in test [5] was “inactive” in each case.
Consider `CCCOC(=O)c1cncn1C(C)c1ccccc1` (configuration not stated), for which the Potency result in test [1], in test [2], in test [3], in test [4] and in test [5] was “inactive” each time.
For `Cc1cccc2sc3nncn3c12`, the Potency entry in test [1], in test [2], in test [3], in test [4] and in test [5] was “inactive” each time.
As for `C#CC(C)(C)O`, the Potency result in test [1], in test [2], in test [3], in test [4] and in test [5] was “inactive” each time.
For `COC(=O)c1ccc(CBr)cc1`, the Potency result in test [1], in test [2], in test [3] and in test [4] was “inactive” each time.
As to `CCCC(C)(COC(N)=O)COC(N)=O`, the Potency entry in test [1], in test [2], in test [3] and in test [4] was “inactive” throughout.
As for `COc1cc(CCN)cc(OC)c1OC`, the Potency result in test [1], in test [2], in test [3], in test [4] and in test [5] was “inactive” throughout.
Regarding `COC[C@@H](NC(C)=O)C(=O)NCc1ccccc1`, the Potency entry in test [1], in test [2], in test [3], in test [4] and in test [5] was “inactive” each time.
On to `CC(C)N(Cc1ccccc1)C(=O)C(C)(C)C`, for which the Potency entry in test [1], in test [2], in test [3], in test [4] and in test [5] was “inactive” each time.
With `Cc1ccc(Cl)c(O)c1`, the Potency result in test [1], in test [2], in test [3], in test [4] and in test [5] was “inactive” each time.
As to `CCCCOC(C)=O`, the Potency result in test [1], in test [2], in test [3], in test [4] and in test [5] was “inactive” throughout.
`CCOC(=O)C(SP(=S)(OC)OC)c1ccccc1` (configuration not stated): the Potency entry in test [1], in test [2], in test [3] and in test [4] was “inactive” each time.
`CCc1ccc(C2CCNCC2)cc1`: the Potency entry in test [1], in test [2], in test [3], in test [4] and in test [5] was “inactive” each time.
With `CN(CCO)CCO`, the Potency result in test [1], in test [2], in test [3], in test [4] and in test [5] was “inactive” each time.
As to `CC[C@H](N)c1ccccc1`, the Potency result in test [1], in test [2], in test [3], in test [4] and in test [5] was “inactive” in each case.
Regarding `CC[C@H](O)C(C[C@H](C)N(C)C)(c1ccccc1)c1ccccc1`, the Potency entry in test [1], in test [2] and in test [3] was “inactive” each time.
As for `Oc1ccc(Cc2ccc(O)cc2)cc1`, the Potency entry in test [1], in test [2], in test [3] and in test [4] was “inactive” each time.
Consider `CC(=NC#N)N(C)Cc1ccc(Cl)nc1`, for which the Potency entry in test [1], in test [2], in test [3], in test [4] and in test [5] was “inactive” each time.
Consider `CC(Cc1ccccc1)NCCn1cnc2c1c(=O)n(C)c(=O)n2C` (configuration not stated), for which the Potency result in test [1], in test [2], in test [3] and in test [4] was “inactive” each time.
Regarding `N#CN`, the Potency entry in test [1], in test [2], in test [3], in test [4] and in test [5] was “inactive” in each case.
Take `CCOC1Oc2ccc(OS(C)(=O)=O)cc2C1(C)C` (configuration not stated): the Potency result in test [1], in test [2], in test [3] and in test [4] was “inactive” each time.
Regarding `O=C(NC(=O)c1c(F)cccc1F)Nc1cc(Cl)c(F)c(Cl)c1F`, the Potency entry in test [1], in test [2], in test [3], in test [4] and in test [5] was “inactive” throughout.
Regarding `Cn1c(N)nc2c3cccnc3ccc21`, the Potency entry in test [1], in test [2], in test [3] and in test [4] was “inactive” in each case.
On to `CC(C)(C)C(=O)Cl`, for which the Potency entry in test [1], in test [2], in test [3], in test [4] and in test [5] was “inactive” in each case.
Take `C/C(=N\NC(=O)Nc1cc(F)cc(F)c1)c1ncccc1C(=O)O`: the Potency result in test [1], in test [2] and in test [3] was “inactive” throughout.
`C[C@H]1CCCC(=O)CCC/C=C/c2cc(O)cc(O)c2C(=O)O1`: the Potency entry in test [1], in test [2] and in test [3] was “inactive” each time.
`CCOC(=O)COc1ccc(Cl)cc1Cl`: the Potency result in test [1], in test [2] and in test [3] was “inactive” in each case.
With `O=P(O)(O)CN(CP(=O)(O)O)CP(=O)(O)O`, the Potency result in test [1], in test [2], in test [3], in test [4] and in test [5] was “inactive” in each case.
For the molecule `CC(C)(C)C(=O)C(Cl)Cl`, the Potency result in test [1], in test [2], in test [3], in test [4] and in test [5] was “inactive” throughout.
As for `CCN(CC)CCOC(=O)C(O)(c1ccccc1)c1ccccc1`, the Potency entry in test [1], in test [2], in test [3], in test [4] and in test [5] was “inactive” in each case.
Regarding `CCOC(=O)c1ncn2c1CN(C)C(=O)c1c(I)cccc1-2`, the Potency entry in test [1], in test [2], in test [3], in test [4] and in test [5] was “inactive” throughout.
Regarding `N#CN=C1SCCN1Cc1ccc(Cl)nc1`, the Potency in test [1] is 38.9 µM (active). For the same molecule, the Potency entry in test [2], in test [3], in test [4] and in test [5] was “inactive” each time.
Take `O=c1[nH]c2ccccc2o1`: the Potency result in test [1], in test [2], in test [3], in test [4] and in test [5] was “inactive” each time.
For `CC(C)c1ccc(O)cc1`, the Potency result in test [1], in test [2], in test [3], in test [4] and in test [5] was “inactive” throughout.
For the molecule `CC1=C2[C@H]3OC(=O)[C@@H](C)[C@@H]3CC[C@@]2(C)C=CC1=O`, the Potency entry in test [1], in test [2], in test [3], in test [4] and in test [5] was “inactive” each time.
For the molecule `CS(=O)(=O)Cl`, the Potency entry in test [1], in test [2], in test [3], in test [4] and in test [5] was “inactive” throughout.

Values taken from PubChem BioAssay (Tox21).
